Assay results published in the OligoGym collection.

biological target: FAM178A; test: pooled miR-30 sensor sort-seq; sequence = guide strand; conditions: shRNA
Also: reference of the scale not given here.

| Sequence | sensor-assay potency score (higher = more potent) |
| --- | --- |
| TAGTTTTGTCTCCTTCTCCTTT | -0.485 |
| TTTAGTTCTCGTTCTCTGCAGT | -0.0234 |
| TATTGAAAAACACAGCTGCTAC | -0.444 |
| TTTCTTTAGAAATTCCTTGTGC | 0.466 |
| TAGACAATCTACTTCCTCCATA | -0.597 |
| TATACCATGATCTTCATGGTGC | 0.577 |
| TATGTCTTCTTGTAGTTGCTTC | 0.216 |
| TTTGGTATCATAGATTCTCTTG | -0.0968 |
| TTTAATTGCAGACTTTTCCTGA | 0.605 |
| TTTTTCTTGAGAGATGTCCATT | -1.17 |

biological target: FAM181A; test: as above; conditions: shRNA

| Sequence | sensor-assay potency score (higher = more potent) |
| --- | --- |
| TACTTCTGGGAGAAGCGCTTGA | -0.152 |
| TTGCGATGGTCCACGGAGCGGC | -0.977 |
| TAGCAAGACATTCCTCCCTGTA | -0.518 |
| TTTTCTTACCCTCATAGGGAGG | -1.8 |
| TTTTCAGGTAGGGCTCAGCAGC | -1.38 |
| TCGGATGCCATCACCAGGGGGC | -0.489 |
| TTGATGTCGCTGGACGCCAGGT | -1.09 |
| AACAAGAACAACAACTGAGATT | -1.01 |
| ATCTTCACATCACTGTCGGATG | -1.37 |
| AAATCCAGGAGCAGCCTCCTGG | -1.06 |
| TTAGCAAGACATTCCTCCCTGT | 0.483 |
| AAGAACAAGAACAACAACTGAG | 0.506 |
